Measured values: PubChem BioAssay (NCATS)
Records with an inconclusive call do not appear. A call without a number means that no potency is given here. Calls of active or inactive are those of the source. Calls follow the shape of the dose curve; as a rule, active = well fitted curve in the direction sought with a large enough effect; inconclusive = small, poorly fitted or top-dose-only effect, or another doubt; inactive = no such curve, though single readings can be large; an effect the other way counts as inactive or inconclusive.

What was measured:
[1] = target: Metallo-beta-lactamase type 2 (Klebsiella pneumoniae) (UniProt C7C422); assay: qHTS to identify inhibitors of the New Delhi Metallo-beta-lactamase (NDM): assay validation screen against the NCATS LOPAC Collection (AID 1794843);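 also: nitrocefin turnover by NDM-1 measured as 485 nm absorbance at plateau; series mostly up to about 38 µM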
Chain of Metallo-beta-lactamase type 2 (Klebsiella pneumoniae) (C7C422 whole entry, looked up): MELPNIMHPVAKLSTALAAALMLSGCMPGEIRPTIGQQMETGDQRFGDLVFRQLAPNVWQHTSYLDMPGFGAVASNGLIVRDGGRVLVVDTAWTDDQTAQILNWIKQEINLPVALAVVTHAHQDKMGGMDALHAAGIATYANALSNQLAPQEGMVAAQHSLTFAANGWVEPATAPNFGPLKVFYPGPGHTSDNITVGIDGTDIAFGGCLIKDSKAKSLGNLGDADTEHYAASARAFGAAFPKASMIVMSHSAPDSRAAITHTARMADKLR
Method in brief: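 NDM-1 at 2 nM final in 50 mM HEPES pH 7.0 with 1 uM ZnSO4 and 0.01% Tween20 was preincubated with library compounds in DMSO. Nitrocefin (50 uM stock) was then added, and absorbance at 485 nm was read at the kinetic plateau.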

[2] = target: Glutathione peroxidase 1 (Homo sapiens) (UniProt P07203); assay: Primary qHTS Assay for Inhibitors of Recombinant Selenoprotein Glutathione Peroxidase 1 (GPX1) (AID 1845191); also: nearly all actives have a fitted effect of over 65% in size
Chain of Glutathione peroxidase 1 (Homo sapiens) (P07203 whole entry, looked up): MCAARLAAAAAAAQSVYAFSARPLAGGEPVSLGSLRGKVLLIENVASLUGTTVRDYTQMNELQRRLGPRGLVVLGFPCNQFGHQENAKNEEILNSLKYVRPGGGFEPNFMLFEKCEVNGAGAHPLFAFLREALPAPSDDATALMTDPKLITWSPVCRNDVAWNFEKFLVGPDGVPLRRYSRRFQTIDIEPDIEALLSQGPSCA
Method in brief: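 NADPH consumption tracked by fluorescence at 340/450 nm between t=0 and t=15 min, room temperature. Final mix: 10 nM GPX1, 100 nM glutathione reductase, 1 mM GSH, 0.5 mM NADPH, 0.5 mM cumene hydroperoxide, 0.01% BSA; 30 min compound–enzyme preincubation.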

[3] = target: Phospholipid hydroperoxide glutathione peroxidase GPX4 (Homo sapiens) (UniProt P36969); assay: Primary qHTS Assay for Inhibitors of Recombinant Selenoprotein Glutathione Peroxidase 4 (GPX4) (AID 1845192); also: nearly all actives have a fitted effect of over 65% in size
Chain of Phospholipid hydroperoxide glutathione peroxidase GPX4 (Homo sapiens) (P36969 whole entry, looked up): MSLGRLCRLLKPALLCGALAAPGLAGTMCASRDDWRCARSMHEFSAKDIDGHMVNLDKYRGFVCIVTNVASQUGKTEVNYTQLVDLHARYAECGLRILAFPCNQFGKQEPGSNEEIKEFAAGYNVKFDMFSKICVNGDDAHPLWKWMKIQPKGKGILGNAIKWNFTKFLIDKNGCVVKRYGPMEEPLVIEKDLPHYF
Method in brief: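 NADPH consumption followed by fluorescence at 340/450 nm, t=0 and after 15 min at room temperature. Reaction started with cumene hydroperoxide (0.5 mM final) after 30 min compound–GPX4 preincubation; final 200 nM GPX4, 100 nM GR, 1 mM GSH, 0.5 mM NADPH.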

[4] = Viability counterscreen for agonist of constitutive androstane receptor (CAR) against the NCATS DSHEA and TCM libraries (AID 1794838);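 also: cells exposed to compound for 24 h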
Method in brief: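 Cell viability, from CellTiter-Fluor fluorescence (405/540 nm), was scored after a 24 h, 37C exposure of HepG2 cells carrying CYP2B6 reporter and hCAR to test substances in presence of 0.75 uM PK11195.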

[5] = target: Nuclear receptor subfamily 1 group I member 3 (Homo sapiens) (UniProt Q14994); assay: Primary qHTS for agonist of constitutive androstane receptor (CAR) against the NCATS DSHEA and TCM libraries (AID 1794839);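 also: HepG2 cells expressing human CAR with a CYP2B6 reporter plus PK11195 antagonist; luciferase reporter luminescence read with ONE-Glo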
Chain of Nuclear receptor subfamily 1 group I member 3 (Homo sapiens) (Q14994 whole entry, looked up): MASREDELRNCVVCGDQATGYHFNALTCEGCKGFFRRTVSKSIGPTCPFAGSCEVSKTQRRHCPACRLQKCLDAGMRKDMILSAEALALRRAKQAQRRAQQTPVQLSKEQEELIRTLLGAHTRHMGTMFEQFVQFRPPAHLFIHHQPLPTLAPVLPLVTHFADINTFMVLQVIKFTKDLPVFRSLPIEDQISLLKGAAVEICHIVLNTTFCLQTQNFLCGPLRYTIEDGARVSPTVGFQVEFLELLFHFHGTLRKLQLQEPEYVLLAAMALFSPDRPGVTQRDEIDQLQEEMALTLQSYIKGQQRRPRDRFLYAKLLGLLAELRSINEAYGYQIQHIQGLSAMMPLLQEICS
Method in brief: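 Agonist mode in presence of hCAR antagonist PK11195 (0.75 µM final): test substances, 24 h, 37 °C, on HepG2-CYP2B6-hCAR cells. Same-well readouts: fluorescence viability, then ONE-Glo luminescence; CITCO as reference agonist.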

[6] = HepG2 viability counterscreen (readout 2: ATP content) against the NCATS DSHEA and TCM libraries (AID 1794840);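 also: HepG2 cells exposed to substances for about 24 h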
Method in brief: (§1)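 Readout 1: cellular protease activity, GF-AFC substrate (25 uM final, 30 min, fluorescence 380/510 nm). Readout 2: ATP content by CellTiter-Glo luminescence after 30 min at RT. Both follow ~24 h exposure of HepG2 cells (1,000/well) to substances.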

[7] = HepG2 viability counterscreen (readout 1: protease activity) against the NCATS DSHEA and TCM libraries (AID 1794841);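 also: cells exposed to compounds for about 24 h before the protease read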
Method in brief: as §1

## CCCN(CCC)CCc1ccc(O)c(O)c1
[1]
  Potency: inactive
[2]
  Potency: inactive
[3]
  Potency: inactive

## Cc1cc([C@@H]2CCCN2C)on1
[1]
  Potency: inactive
[2]
  Potency: inactive
[3]
  Potency: inactive

## NNC(=O)c1ccc(O)cc1
[1]
  Potency: inactive
[2]
  Potency: inactive

## CCS(=O)(=O)Nc1cccc(C(=C2CCCCC2)c2cnc[nH]2)c1
[1]
  Potency: inactive
[2]
  Potency: inactive

## C[N+]1(C)CCc2cc3c(cc2[C@H]1[C@@H]1OC(=O)c2c1ccc1c2OCO1)OCO3
[1]
  Potency: inactive
[2]
  Potency: inactive

## O=C1CC[C@@]2(O)C3Cc4ccc(O)c5c4C2(CCN3CC2CC2)[C@H]1O5 (stereo not given in full)
[1]
  Potency: inactive
[2]
  Potency: inactive

## Oc1ccc2c3c1O[C@H]1c4[nH]c5ccccc5c4C[C@@]4(O)C(C2)N(CC2CC2)CCC314 (stereo not given in full)
[1]
  Potency: inactive
[2]
  Potency: inactive

## CCNC(=O)[C@H]1O[C@@H](n2cnc3c(N)ncnc32)[C@H](O)[C@@H]1O
[1]
  Potency: inactive
[2]
  Potency: inactive
[3]
  Potency: inactive

## CCn1cnc2c(Nc3cccc(Cl)c3)nc(N[C@@H]3CCCC[C@@H]3N)nc21
[1]
  Potency: inactive
[2]
  Potency: inactive

## CP(=O)(O)C1=CCNCC1
[1]
  Potency: inactive
[2]
  Potency: inactive
[3]
  Potency: inactive

## CN1C2CCC1CC(OC(c1ccccc1)c1ccccc1N)C2 (stereo not given)
[1]
  Potency: inactive
[2]
  Potency: inactive

## NC(N)=NOCC[C@H](N)C(=O)O
[1]
  Potency: inactive
[2]
  Potency: inactive
[3]
  Potency: inactive

## Nc1ccc(CCN2CCN(c3cccc(C(F)(F)F)c3)CC2)cc1
[1]
  Potency: inactive
[2]
  Potency: inactive
[3]
  Potency: inactive

## CC(N)Cc1c[nH]c2ccc(OCc3cccs3)cc12 (stereo not given)
[1]
  Potency: inactive
[2]
  Potency: inactive
[3]
  Potency: inactive

## O=C(NC1CN2CCC1CC2)c1cc2ccoc2cn1 (stereo not given)
[1]
  Potency: inactive
[2]
  Potency: inactive

## Cc1o[nH]c(=O)c1CC(N)C(=O)O (stereo not given)
[1]
  Potency: inactive
[2]
  Potency: inactive

## O=C/C=C/c1ccccc1
[4]
  outcome: inactive
[5]
  outcome: inactive
[6]
  outcome: inactive
[7]
  outcome: inactive
[2]
  Potency: inactive
[3]
  Potency: inactive

## O=[N+]([O-])c1ccc2nc(N3CCNCC3)ccc2c1
[1]
  Potency: inactive
[2]
  Potency: inactive
[3]
  Potency: inactive

## C[C@H]1C2Cc3ccc(O)cc3[C@@]1(C)CCN2CC1CC1
[1]
  Potency: inactive
[2]
  Potency: inactive
[3]
  Potency: inactive

## CC(Cc1ccc(OCC(=O)O)cc1)NCC(O)c1cccc(Cl)c1 (stereo not given)
[1]
  Potency: inactive
[2]
  Potency: inactive
[3]
  Potency: inactive

## O=[N+]([O-])c1cc(O)c(O)c([N+](=O)[O-])c1
[1]
  Potency: inactive
[2]
  Potency: inactive
[3]
  Potency: inactive

## Cc1c2ccncc2c(C)c2c1[nH]c1ccccc12
[1]
  Potency: inactive
[2]
  Potency: inactive
[3]
  Potency: inactive
